± gives the standard deviation.
system: RAW-Dual (murine macrophage reporter line); test: IRF reporter (Lucia luciferase) activity fold change vs agonist alone; higher = enhanced IRF activity; conditions: modulator concentration 10 µM; agonist: LPS 0.1 ug/mL
Procedure, shortened: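 RAW-Dual murine macrophage reporter cells were plated at 50 000 per well in 384-well plates, pin-transferred compound to 10 μM final, and pre-incubated for 1 hour at 37 °C before a PRR agonist was added and the cells incubated overnight. NF-κB activity was read from supernatant SEAP with QUANTI-Blue at 620 nm absorbance, and IRF activity from Lucia luciferase with QUANTI-Luc by luminescence. Each signal was expressed as fold change by dividing by the mean agonist-only control on the same plate. Two replicate plates were averaged, with errors obtained by propagation.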

Compound | IRF reporter
CC(C(=O)O)c1ccc(C(=O)c2cccs2)cc1 (centres undefined) | 1.22 ± 0.14
CCOC(=O)Nc1ccc(NCc2ccc(F)cc2)nc1N.O=C(O)/C=C/C(=O)O | 1.3 ± 0.23
O=C(NC1CCCCCC1)c1ccc([N+](=O)[O-])cc1Cl | 1.08 ± 0.14
Cc1cc(CCNC(=O)c2nc3ccccc3s2)nn1C | 1.02 ± 0.048
CCC(=O)Nc1ccc(S(=O)(=O)N2CCC(Oc3ncnc(CC)c3F)C2)c(C)c1 (centres undefined) | 1.24 ± 0.21
Cl.O=S(=O)(c1cccc2cnccc12)N1CCCNCC1 | 0.85 ± 0.15
N#CC(=Cc1ccc(-c2ccc(Cl)cc2)o1)C(N)=O | 1.43 ± 0.1
O=C1CC(c2ccc(O)cc2)Oc2cc(O)cc(O)c21 (centres undefined) | 1.09 ± 0.14
Cc1noc(C)c1CN1CCC(C(F)(F)F)CC1.Cl | 1.32 ± 0.29
Cc1cccc(OCCCOc2cccc3cccnc23)c1C | 1.44 ± 0.083
COC(=O)C1C(=O)C(=CNc2ccccc2C)C(=O)CC1(C)C (centres undefined) | 1.12 ± 0.34
Cc1ccc(-c2ncnn2-c2ccc(Cl)cc2)cc1 | 1.26 ± 0.073
COc1ccnc(CS(=O)c2nc3ccc(OC(F)F)cc3[nH]2)c1OC (centres undefined) | 1.07 ± 0.11
Cc1cc(OC2CN(C(=O)Cn3cnc4ccccc43)C2)cc(=O)n1C1CC1 | 1.06 ± 0.06
COc1ccc(-c2ccc(OCCNC(=O)Cc3ccc(Br)cc3)nn2)cc1 | 1.09 ± 0.2
CCS(=O)(=O)N1CCC2(CC1)NC(=O)N(CCOc1ccccc1)C2=O | 1.43 ± 0.25
Cc1nc2ccc(CN(C)c3ccc(C(=O)N[C@@H](CCC(=O)O)C(=O)O)s3)cc2c(=O)[nH]1 | 1.09 ± 0.063
COc1ccc(Cc2nnc(C3CCN(S(C)(=O)=O)CC3)s2)cc1 | 1.25 ± 0.076
NC(=O)CN1C(=O)C2C3c4ccccc4C(c4ccccc43)C2C1=O (centres undefined) | 0.946 ± 0.092
